Screens from PubChem.
sEH inhibitor: soluble epoxide hydrolase inhibitors, primary screen, biochemical, human sEH; Bifunctional epoxide hydrolase 2 (Homo sapiens), P34913; recombinant human sEH enzymatic activity assay; 91,000 compounds, 0.34% hits; inhibition, % at 2 µM; AID 707, 2007; in the data active = inhibition above about 80%
Target sequence (P34913 whole entry, looked up): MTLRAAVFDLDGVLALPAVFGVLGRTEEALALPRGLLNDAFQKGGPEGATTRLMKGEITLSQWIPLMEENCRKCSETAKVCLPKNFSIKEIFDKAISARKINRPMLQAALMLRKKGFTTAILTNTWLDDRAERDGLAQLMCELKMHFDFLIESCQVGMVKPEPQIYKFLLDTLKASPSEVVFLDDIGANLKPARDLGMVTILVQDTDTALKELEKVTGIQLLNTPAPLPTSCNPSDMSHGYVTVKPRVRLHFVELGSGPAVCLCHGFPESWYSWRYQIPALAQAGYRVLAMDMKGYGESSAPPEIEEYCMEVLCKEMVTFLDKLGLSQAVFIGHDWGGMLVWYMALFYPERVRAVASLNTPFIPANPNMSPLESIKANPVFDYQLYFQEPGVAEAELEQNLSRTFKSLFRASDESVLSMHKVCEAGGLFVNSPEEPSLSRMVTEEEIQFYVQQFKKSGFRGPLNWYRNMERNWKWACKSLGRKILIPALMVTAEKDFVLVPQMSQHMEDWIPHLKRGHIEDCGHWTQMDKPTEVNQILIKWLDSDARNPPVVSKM
sEH activator: soluble epoxide hydrolase activators, primary screen, biochemical, human sEH | purified human sEH enzymatic activity, activator screen | AID 717, 2007 | Bifunctional epoxide hydrolase 2 (Homo sapiens), P34913 | 91,000 compounds, 0.04% hits | activation, % at 2 µM; in the data active = activation above about 37%
CYP2C19 act: human CYP2C19 activators, primary screen, biochemical, luminescence | Cytochrome P450 2C19 (Homo sapiens), P33261 | recombinant CYP2C19, luciferin-H EGE luminescence; hits give high values; 0 = fully inhibited enzyme, 1 = untreated enzyme | activation factor at 5 µM | 96,000 tested, under 10 active;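 active = activation factor of at least 2 at 5 µM in the primary screen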;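 also: 0 = wells with 2.5 mM tranylcypromine and 1 = vehicle-only wells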
CYP2C9 activ: human CYP2C9 activators, primary screen, biochemical, luminescence | Cytochrome P450 2C9 (Homo sapiens), P11712 | recombinant CYP2C9, luciferin-H conversion; hits give high values; factor 1 = untreated enzyme, 0 = blocked | activation factor at 5 µM | 96,000 compounds, 1.4% hits | AID 1024, 2008;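 active = activation factor of 2 or more for CYP2C9 at a 5 µM dose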;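 also: 0 = sulfaphenazole-blocked wells and 1 = vehicle-only wells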
CYP2C9 inhib: blockers of cytochrome P450 2C9 activity – biochemical, luminescence, ADME assay, primary screen; AID 777, 2007; inhibition, % at 5 µM; CYP2C9 Supersomes, luciferin-H conversion; 96,000 compounds, 20% hits;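 active = blocking of liver enzyme CYP2C9 beyond about 50% at 5 µM, limit read from the data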
CYP2C19 inhib: blockers of cytochrome P450 2C19 activity – biochemical, luminescence, ADME assay, primary screen; CYP2C19 Supersomes, luciferin-H EGE luminescence, 30 min; inhibition, % at 5 µM; 96,000 compounds, 21% hits;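 active = CYP2C19 inhibition above a set limit at 5 µM in the primary screen, cut at about 50% in these data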;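 also: plate controls were negative control wells for no effect and 2.5 mM tranylcypromine positive control for full effect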
Active calls of the source: *. The list is not random: actives were taken first. Their share in the collection is about 27%.

For O=c1oc2ccccc2c2c1ncn2C1CCCCC1 the results were sEH inhibitor -14.1, sEH activator 13.9, CYP2C19 act 0.8, CYP2C9 activ 0.8, CYP2C9 inhib 16.4 and CYP2C19 inhib 15.5.
Screening Nc1ccc(C(=O)Nc2ccc3nc(-c4cccnc4)[nH]c3c2)cc1 returned sEH inhibitor 13.0, sEH activator -15.3, CYP2C19 act 0.9, CYP2C9 activ 0.9, CYP2C9 inhib 11.4 and CYP2C19 inhib 6.5.
For Cc1cc(N2CCCC2=O)cc(C)c1S(=O)(=O)NCCOc1ccc(C(C)(C)C)cc1 the results were sEH inhibitor 1.5 and sEH activator -1.5.
`COc1ccccc1OCC(=O)Nc1ccc(S(=O)(=O)Nc2nc(C)cc(C)n2)cc1` gave sEH inhibitor 3.0, sEH activator -2.3, CYP2C19 act 0.6, CYP2C9 activ 0.3, CYP2C9 inhib 70.1* and CYP2C19 inhib 37.5.
CCOC(=O)c1sc(C)c2c1NC(c1ccc(N(C)C)cc1)NC2=O (stereo unspecified) was read as sEH inhibitor 14.0, sEH activator -10.8, CYP2C19 act 1.1, CYP2C9 activ 0.8, CYP2C9 inhib 20.6 and CYP2C19 inhib -15.0.
`Cn1c(/C(C#N)=C/C2CC=CCC2)nc2ccccc21` (stereo unspecified) gave sEH inhibitor 5.0, sEH activator -6.4, CYP2C19 act 0.4, CYP2C9 activ 0.9, CYP2C9 inhib 13.8 and CYP2C19 inhib 58.0*.
Screening COc1ccccc1S(=O)(=O)Cc1ccc(C(=O)NCc2cccnc2)o1 returned sEH inhibitor -4.4, sEH activator 6.8, CYP2C19 act 0.8, CYP2C9 activ 0.7, CYP2C9 inhib 30.0 and CYP2C19 inhib 23.1.
`O=C(c1csc2c1CCCC2)N1CCN(c2cccc(C(F)(F)F)c2)CC1` gave sEH inhibitor -10.8, sEH activator 9.5, CYP2C19 act 0.3, CYP2C9 activ 1.6, CYP2C9 inhib -60.6 and CYP2C19 inhib 65.2*.
`Cc1ccc(Cn2c(Cc3ccccc3)nc3ccccc32)cc1` gave sEH inhibitor -4.1, sEH activator 3.0, CYP2C19 act 0.6, CYP2C9 activ 0.6, CYP2C9 inhib 43.8 and CYP2C19 inhib 41.2.
Screening CCOC(=O)/C(N=O)=C(\O)C1CCN(C(=O)OCC)CC1 returned sEH inhibitor -9.8, sEH activator 10.4, CYP2C19 act 0.9, CYP2C9 activ 0.9, CYP2C9 inhib 10.6 and CYP2C19 inhib 8.4.
For Cc1cc2c(c(=O)n1Cc1ccc3c(c1)OCO3)C(c1cccnc1)C(C#N)=C(N)O2 (stereo unspecified) the results were CYP2C19 act 0.7, CYP2C9 activ 0.5, CYP2C9 inhib 51.7* and CYP2C19 inhib 28.5.
Screening CC(C)CNC(=O)C1CCN(c2ccc(S(=O)(=O)N3CCOCC3)cc2Cl)CC1 returned CYP2C19 act 0.6, CYP2C9 activ 0.4, CYP2C9 inhib 55.7* and CYP2C19 inhib 39.8.
For CC1=C(C(=O)OC(C)(C)C)C(c2ccco2)C(C#N)=C(N)O1 (stereo unspecified) the results were sEH inhibitor -6.0, sEH activator 3.5, CYP2C19 act 0.1, CYP2C9 activ 0.5, CYP2C9 inhib 52.1* and CYP2C19 inhib 93.4*.
For COC(=O)CC1COc2ccccc2N1C(=O)c1ccc(Cl)cc1 (stereo unspecified) the results were sEH inhibitor 2.2, sEH activator -2.6, CYP2C19 act 0.6, CYP2C9 activ 0.6, CYP2C9 inhib 40.3 and CYP2C19 inhib 41.4.
CC(NC(=O)c1ccc(N2CCCC2=O)cc1)c1ccccc1 (stereo unspecified) was read as sEH inhibitor -0.2, sEH activator 0.8, CYP2C19 act 1, CYP2C9 activ 0.9, CYP2C9 inhib 5.5 and CYP2C19 inhib -2.1.
COc1ccc(NC(=O)c2cccs2)cc1 was read as sEH inhibitor 7.0 and sEH activator -1.6.
